Reference: PubChem BioAssay AID1159580 (chemical genetic matrix, 2015)
Hit rate of the full screen: of about 5,500 compounds, about 2,000 (36%) were called active. Not shown: some 18% with an inconclusive outcome. Cut-off read from the data, not from the text of the source: active = normalized growth mostly below about 0.91 (no sharp cut-off); inconclusive = no clear call, values can overlap the other calls; inactive = mostly above about 0.92. The list shows a part of the results.

Test: chemical genetic growth profiling, strain panel (AID 1159580);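 note: tested at 20 µM; growth read once vehicle control cultures reached saturation at 30 °C; 1 = growth at the plate median or of vehicle wells; lower values mean less growth of the strain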
Details: S. cerevisiae deletion strains, growth OD

Measured: normalized growth

COC(=O)[C@]1(C)CCC[C@]2(C)c3ccc(C(C)C)cc3C(=O)CC12 (stereo partly drawn)
active: locus YBR171W, strain sec66, stronger effect = lower value 0.869 | locus YDR392W, strain spt3, stronger effect = lower value 0.732
inactive: locus YAL013W, strain DEP1, stronger effect = lower value 0.981 | locus YAL021C, strain ccr4, stronger effect = lower value 0.992 | locus YAL026C, strain drs2, stronger effect = lower value 0.952 | locus YAL030W, strain snc1, stronger effect = lower value 0.974 | locus YBL061C, strain skt5, stronger effect = lower value 0.972 | locus YBR009C, strain hhf1, stronger effect = lower value 0.961 | locus YBR021W, strain FUR4, stronger effect = lower value 1.1 | locus YBR023C, strain chs3, stronger effect = lower value 0.973 | locus YBR229C, strain ROT2, stronger effect = lower value 0.986 | locus YBR231C, strain swc5, stronger effect = lower value 0.968 | locus YBR279W, strain paf1, stronger effect = lower value 0.971 | locus YCL011C, strain gbp2, stronger effect = lower value 0.961 | locus YCL016C, strain dcc1, stronger effect = lower value 0.979 | locus YCL029C, strain bik1, stronger effect = lower value 1.01 | locus YCL061C, strain MRC1, stronger effect = lower value 0.968 | locus YCL069W, strain vba3, stronger effect = lower value 0.956 | locus YCR088W, strain abp1, stronger effect = lower value 0.96 | locus YDL005C, strain med2, stronger effect = lower value 0.945 | locus YDL035C, strain GPR1, stronger effect = lower value 0.999 | locus YDL040C, strain nat1, stronger effect = lower value 0.96 | locus YDL074C, strain BRE1, stronger effect = lower value 0.863 | locus YDL101C, strain DUN1, stronger effect = lower value 0.969 | locus YDL134C, strain PPH21, stronger effect = lower value 0.974 | locus YDL185W, strain tfp1, stronger effect = lower value 1 | locus YDL192W, strain arf1, stronger effect = lower value 1.01 | locus YDR001C, strain nth1, stronger effect = lower value 0.957 | locus YDR069C, strain doa4, stronger effect = lower value 0.974 | locus YDR101C, strain arx1, stronger effect = lower value 1.01 | locus YDR137W, strain rgp1, stronger effect = lower value 0.866 | locus YDR150W, strain NUM1, stronger effect = lower value 0.975 | locus YDR159W, strain sac3, stronger effect = lower value 0.95 | locus YDR162C, strain NBP2, stronger effect = lower value 0.866 | locus YDR195W, strain ref2 0.97 | locus YDR297W, strain sur2, stronger effect = lower value 0.967 | locus YDR318W, strain mcm21, stronger effect = lower value 1.02 | locus YDR334W, strain swr1, stronger effect = lower value 0.948 | locus YDR335W, strain msn5, stronger effect = lower value 0.978 | locus YDR388W, stronger effect = lower value 1 | locus YDR502C, strain sam2, stronger effect = lower value 0.985 | locus YEL003W, strain gim4, stronger effect = lower value 0.977 | locus YEL037C, strain rad23, stronger effect = lower value 0.95 | locus YEL061C, strain CIN8 (second series), stronger effect = lower value 0.948 | locus YEL061C, strain CIN8, stronger effect = lower value 0.997 | locus YER015W, strain faa2, stronger effect = lower value 0.974 | locus YER016W, strain bim1, stronger effect = lower value 0.958 | locus YER110C, stronger effect = lower value 1.02 | locus YER111C, strain swi4, stronger effect = lower value 0.956 | locus YER155C, strain BEM2 (second series), stronger effect = lower value 0.956 | locus YER155C, strain BEM2, stronger effect = lower value 0.995 | locus YER167W, strain BCK2, stronger effect = lower value 0.997 | locus YFR010W, strain ubp6, stronger effect = lower value 0.977 | locus YGL078C, strain dbp3, stronger effect = lower value 0.988 | locus YGL086W, strain mad1, stronger effect = lower value 1.01 | locus YGL167C, strain pmr1, stronger effect = lower value 0.928 | locus YGL173C, strain kem1, stronger effect = lower value 0.97 | locus YGL227W, strain vid30, stronger effect = lower value 0.972 | locus YGL240W, strain doc1, stronger effect = lower value 0.973 | locus YGL248W, strain PDE1, stronger effect = lower value 0.971 | locus YGL253W, strain hxk2, stronger effect = lower value 0.978 | locus YGR078C, strain PAC10, stronger effect = lower value 0.957 | locus YGR135W, strain pre9, stronger effect = lower value 0.954 | locus YGR229C, strain SMI1, stronger effect = lower value 0.861 | locus YGR252W, strain gcn5, stronger effect = lower value 1.1 | locus YHR013C, strain ard1, stronger effect = lower value 0.959 | locus YHR027C, strain rpn1, stronger effect = lower value 0.971 | locus YHR030C, strain SLT2, stronger effect = lower value 1 | locus YHR079C, strain IRE1 (second series), stronger effect = lower value 0.999 | locus YHR094C, strain hxt1, stronger effect = lower value 0.995 | locus YHR129C, strain ARP1, stronger effect = lower value 0.994 | locus YHR142W, strain chs7, stronger effect = lower value 0.98 | locus YHR200W, strain rpn10, stronger effect = lower value 0.993 | locus YIL066C, strain RNR3, stronger effect = lower value 0.974 | locus YIL073C, strain SPO22, stronger effect = lower value 1.01 | locus YIL125W, strain kgd1, stronger effect = lower value 0.996 | locus YIR030C, strain dcg1, stronger effect = lower value 0.993 | locus YJL092W, strain hpr5, stronger effect = lower value 0.946 | locus YJL095W, strain BCK1 (second series), stronger effect = lower value 0.972 | locus YJL095W, strain BCK1, stronger effect = lower value 0.889 | locus YJL115W, strain asf1, stronger effect = lower value 0.962 | locus YJL129C, strain trk1, stronger effect = lower value 0.899 | locus YJL134W, strain LCB3, stronger effect = lower value 0.989 | locus YJL154C, strain vps35, stronger effect = lower value 0.967 | locus YJL164C, strain tpk1, stronger effect = lower value 0.957 | locus YJL166W, strain qcr8, stronger effect = lower value 0.968 | locus YJL168C, strain set2, stronger effect = lower value 0.998 | locus YJL187C, strain SWE1 (second series), stronger effect = lower value 0.98
